Assay results reported in the supplement of paper PMC10849652.
About 8,800 targets were measured; listed, in parts, are those with a hit and a random draw of the rest. About 0.5% of all pairs of compound and target were hits. Values without a mark were called inactive.

Tests used:
Assay in all cases: log2 fold change, soluble protein after heating vs DMSO (PISA); higher = thermal stabilisation; K562 lysate, 10 uM; active = over 0.2 and 3.5 SD of the protein, either way, in both replicates (recomputed)
[1] = compound: CCCS(=O)(=O)Nc1ccc(F)c(C(=O)c2c[nH]c3ncc(-c4ccc(Cl)cc4)cc23)c1F [vemurafenib]
How it was run: (§1)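 Pellets of K562 cells were dounce-homogenised in PBS pH 7.4 with 1 mM MgCl2, and the crude extract was held at 1 mg/mL protein for a 30 min treatment with 10 μM compound. Aliquots were heated for 3 min over 48°C-58°C and pooled before NP-40 was added to 0.5% at 4°C. The supernatant from 21,000xg for 90 min was quantified by TMTpro 16plex LC-MS/MS with channel sums equalised. Values are reported from duplicates as log-two fold change in thermal stability relative to solvent controls.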

[2] = compound: CCCS(=O)(=O)Nc1ccc(F)c(C(=O)c2c[nH]c3ncc(Cl)cc23)c1F
How it was run: as §1

[3] = compound: CCN(CCCOc1ccc2c(Nc3cc(CC(=O)Nc4cccc(F)c4)[nH]n3)ncnc2c1)CCOP(=O)(O)O [barasertib]
How it was run: as §1

[4] = compound: CC[C@@H]1C(=O)N(C)c2cnc(Nc3ccc(C(=O)NC4CCN(C)CC4)cc3OC)nc2N1C1CCCC1
How it was run: as §1

[5] = compound: CC[C@@H]1C(=O)N(C)c2cnc(Nc3ccc(C(=O)N[C@H]4CC[C@H](N5CCN(CC6CC6)CC5)CC4)cc3OC)nc2N1C(C)C [volasertib]
How it was run: as §1

[6] = compound: CCn1c(C(=O)N(C2CC2)C2CC2)cc2c3c(ncn3C)c(Nc3cc(C)n(C)n3)nc21
How it was run: as §1

[7] = compound: CCn1cc(-c2ccnc3[nH]c(-c4cccc(CN(C)C)c4)cc23)c(-c2ccc(NC(=O)N(C)C)cc2)n1
How it was run: as §1

[8] = compound: CN1CCC(CNc2ccc3ncc(-c4cccc(OC(F)(F)F)c4)n3n2)CC1
How it was run: as §1

[9] = compound: CN1CCN(CCOc2cc(OC3CCOCC3)c3c(Nc4c(Cl)ccc5c4OCO5)ncnc3c2)CC1 [saracatinib]
How it was run: as §1

[10] = compound: CN1CCN(c2nc(C3=C(c4c[nH]c5ccccc45)C(=O)NC3=O)c3ccccc3n2)CC1 [sotrastaurin]
How it was run: as §1

[11] = compound: CN1CC[C@H](c2c(O)cc(O)c3c(=O)cc(-c4ccccc4Cl)oc23)[C@H](O)C1 [alvocidib]
How it was run: as §1

[12] = compound: CN1CCc2c(c3ccccc3n2Cc2ccc(C(=O)NO)cc2)C1 [Tubastatin A]
How it was run: as §1

[13] = compound: CNC(=O)C1=CC=CC=C1NC2=NC(=NC=C2Cl)NC3=C(C=C(C=C3)N4CCOCC4)OC
How it was run: as §1

[14] = compound: CNC(=O)c1ccc(Nc2ncc(C(F)(F)F)c(NCc3nccnc3N(C)S(C)(=O)=O)n2)cc1 [defactinib]
How it was run: as §1

[15] = compound: CNc1nc(-c2ccc3c(N)n[nH]c3c2)cc(N2C[C@@H](C(=O)NC3CCCCC3)CC[C@H]2C)n1
How it was run: as §1

[16] = compound: COC(=O)N[C@@H](C)CNc1nccc(-c2cn(C(C)C)nc2-c2cc(Cl)cc(NS(C)(=O)=O)c2F)n1 [encorafenib]
How it was run: as §1

[17] = compound: COC(=O)[C@H](CCSC)NC(=O)C1=C(C=C(C=C1)NC[C@H](CS)N)C2=CC=CC=C2
How it was run: as §1

[18] = compound: COc1cc(Nc2ncc3c(n2)-c2ccc(Cl)cc2C(c2c(F)cccc2OC)=NC3)ccc1C(=O)O [alisertib]
How it was run: as §1

[19] = compound: COc1cc2nc(-c3cc(F)ccc3O)nc(N[C@@H]3CNC[C@H]3C(C)(C)O)c2cc1OC
How it was run: as §1

[20] = compound: COc1cc2ncnc(Nc3ccc(F)c(Cl)c3)c2cc1OCCCN1CCOCC1 [gefitinib]
How it was run: as §1

Sequence of UniProt O14981 (O14981 whole entry, looked up): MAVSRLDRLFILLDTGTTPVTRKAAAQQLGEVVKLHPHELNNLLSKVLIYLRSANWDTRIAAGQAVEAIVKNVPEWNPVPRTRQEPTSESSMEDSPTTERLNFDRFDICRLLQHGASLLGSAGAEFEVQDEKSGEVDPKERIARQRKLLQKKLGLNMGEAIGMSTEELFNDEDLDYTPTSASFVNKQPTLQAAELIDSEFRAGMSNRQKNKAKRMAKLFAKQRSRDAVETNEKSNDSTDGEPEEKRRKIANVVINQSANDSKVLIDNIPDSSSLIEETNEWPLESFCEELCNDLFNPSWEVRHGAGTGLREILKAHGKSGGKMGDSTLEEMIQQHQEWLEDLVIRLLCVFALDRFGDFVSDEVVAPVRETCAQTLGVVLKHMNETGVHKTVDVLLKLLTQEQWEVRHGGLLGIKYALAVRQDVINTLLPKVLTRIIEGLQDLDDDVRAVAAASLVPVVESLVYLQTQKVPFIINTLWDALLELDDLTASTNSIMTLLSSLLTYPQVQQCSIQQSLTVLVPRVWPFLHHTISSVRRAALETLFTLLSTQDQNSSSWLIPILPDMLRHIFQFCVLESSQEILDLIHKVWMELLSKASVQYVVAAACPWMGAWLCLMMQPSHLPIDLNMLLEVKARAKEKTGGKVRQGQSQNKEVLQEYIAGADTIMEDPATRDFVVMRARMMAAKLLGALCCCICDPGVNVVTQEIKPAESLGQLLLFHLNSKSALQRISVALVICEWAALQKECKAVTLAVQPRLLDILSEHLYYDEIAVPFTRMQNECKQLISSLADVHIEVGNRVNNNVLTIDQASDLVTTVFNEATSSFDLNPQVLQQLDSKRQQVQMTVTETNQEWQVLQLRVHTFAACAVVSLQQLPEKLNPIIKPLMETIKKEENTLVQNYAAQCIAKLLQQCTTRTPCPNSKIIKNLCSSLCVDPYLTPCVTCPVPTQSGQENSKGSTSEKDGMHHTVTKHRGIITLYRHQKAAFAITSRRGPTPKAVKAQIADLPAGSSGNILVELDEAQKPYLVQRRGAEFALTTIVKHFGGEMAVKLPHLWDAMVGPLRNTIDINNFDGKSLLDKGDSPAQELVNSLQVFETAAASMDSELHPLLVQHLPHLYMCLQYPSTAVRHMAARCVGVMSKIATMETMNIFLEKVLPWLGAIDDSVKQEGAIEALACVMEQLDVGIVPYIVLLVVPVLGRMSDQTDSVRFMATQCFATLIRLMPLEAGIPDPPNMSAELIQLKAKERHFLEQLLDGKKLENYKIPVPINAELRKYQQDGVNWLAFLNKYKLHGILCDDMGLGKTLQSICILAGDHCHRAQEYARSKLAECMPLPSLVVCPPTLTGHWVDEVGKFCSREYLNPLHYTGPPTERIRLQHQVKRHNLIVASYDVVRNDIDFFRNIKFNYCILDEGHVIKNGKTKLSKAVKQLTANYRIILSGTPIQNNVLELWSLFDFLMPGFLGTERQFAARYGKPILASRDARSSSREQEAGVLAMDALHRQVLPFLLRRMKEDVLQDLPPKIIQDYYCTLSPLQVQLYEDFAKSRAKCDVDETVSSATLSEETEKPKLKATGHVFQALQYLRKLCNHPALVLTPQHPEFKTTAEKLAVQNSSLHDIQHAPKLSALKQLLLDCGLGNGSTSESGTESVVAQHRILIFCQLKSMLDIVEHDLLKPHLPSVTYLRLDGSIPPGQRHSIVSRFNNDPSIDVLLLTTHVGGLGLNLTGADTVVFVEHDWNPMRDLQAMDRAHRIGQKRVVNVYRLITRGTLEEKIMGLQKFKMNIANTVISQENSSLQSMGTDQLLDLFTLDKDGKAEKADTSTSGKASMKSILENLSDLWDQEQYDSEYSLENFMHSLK
Sequence of UniProt Q92879 (Q92879 whole entry, looked up): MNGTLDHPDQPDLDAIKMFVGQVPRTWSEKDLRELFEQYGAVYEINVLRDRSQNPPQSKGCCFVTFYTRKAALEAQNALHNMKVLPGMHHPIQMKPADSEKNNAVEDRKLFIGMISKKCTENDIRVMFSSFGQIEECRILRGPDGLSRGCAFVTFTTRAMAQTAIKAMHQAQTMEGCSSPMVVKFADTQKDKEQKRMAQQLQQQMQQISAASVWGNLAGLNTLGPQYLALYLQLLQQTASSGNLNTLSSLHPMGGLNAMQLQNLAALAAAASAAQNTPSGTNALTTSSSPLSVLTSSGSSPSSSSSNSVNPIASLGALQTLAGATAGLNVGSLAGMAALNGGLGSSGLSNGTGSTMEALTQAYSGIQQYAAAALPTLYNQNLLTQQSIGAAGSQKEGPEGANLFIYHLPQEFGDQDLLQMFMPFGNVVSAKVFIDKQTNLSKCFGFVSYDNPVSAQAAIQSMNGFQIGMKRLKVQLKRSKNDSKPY
Sequence of UniProt O95352 (O95352 whole entry, looked up): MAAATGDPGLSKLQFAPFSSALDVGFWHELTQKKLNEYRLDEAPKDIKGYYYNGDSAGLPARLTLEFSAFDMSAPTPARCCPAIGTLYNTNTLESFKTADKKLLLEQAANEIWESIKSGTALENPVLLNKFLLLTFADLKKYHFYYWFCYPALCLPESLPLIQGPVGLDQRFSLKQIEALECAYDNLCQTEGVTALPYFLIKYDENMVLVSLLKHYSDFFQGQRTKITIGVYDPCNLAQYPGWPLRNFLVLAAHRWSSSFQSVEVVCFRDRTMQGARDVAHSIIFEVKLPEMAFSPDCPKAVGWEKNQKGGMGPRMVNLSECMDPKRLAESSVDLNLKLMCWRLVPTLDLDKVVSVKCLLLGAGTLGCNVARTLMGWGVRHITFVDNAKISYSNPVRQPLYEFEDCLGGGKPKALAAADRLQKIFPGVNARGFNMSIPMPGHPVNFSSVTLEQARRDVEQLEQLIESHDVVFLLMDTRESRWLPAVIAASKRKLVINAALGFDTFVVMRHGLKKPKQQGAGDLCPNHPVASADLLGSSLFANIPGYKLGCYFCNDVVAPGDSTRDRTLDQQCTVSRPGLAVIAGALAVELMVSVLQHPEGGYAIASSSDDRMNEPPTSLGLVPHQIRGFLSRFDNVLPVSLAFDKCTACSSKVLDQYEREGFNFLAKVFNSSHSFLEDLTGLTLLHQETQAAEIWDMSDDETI
Sequence of UniProt A6NDU8 (A6NDU8 whole entry, looked up): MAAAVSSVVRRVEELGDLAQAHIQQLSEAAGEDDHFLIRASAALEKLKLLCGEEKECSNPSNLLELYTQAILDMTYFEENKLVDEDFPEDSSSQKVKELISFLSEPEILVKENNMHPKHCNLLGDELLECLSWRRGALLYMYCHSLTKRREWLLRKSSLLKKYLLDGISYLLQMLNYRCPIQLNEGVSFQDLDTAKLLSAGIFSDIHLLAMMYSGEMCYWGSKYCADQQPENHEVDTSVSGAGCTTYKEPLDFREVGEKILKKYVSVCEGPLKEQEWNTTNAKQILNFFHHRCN
Sequence of UniProt Q8TCD1 (Q8TCD1 whole entry, looked up): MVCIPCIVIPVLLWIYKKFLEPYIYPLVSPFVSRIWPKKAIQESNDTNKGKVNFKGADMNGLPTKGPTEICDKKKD
Sequence of UniProt P83916 (P83916 whole entry, looked up): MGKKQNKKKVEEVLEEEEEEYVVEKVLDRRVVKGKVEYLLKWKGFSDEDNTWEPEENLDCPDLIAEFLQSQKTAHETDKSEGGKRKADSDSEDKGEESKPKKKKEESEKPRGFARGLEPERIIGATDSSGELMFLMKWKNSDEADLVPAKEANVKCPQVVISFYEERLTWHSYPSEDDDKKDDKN
Sequence of UniProt Q7L2Z9 (Q7L2Z9 whole entry, looked up): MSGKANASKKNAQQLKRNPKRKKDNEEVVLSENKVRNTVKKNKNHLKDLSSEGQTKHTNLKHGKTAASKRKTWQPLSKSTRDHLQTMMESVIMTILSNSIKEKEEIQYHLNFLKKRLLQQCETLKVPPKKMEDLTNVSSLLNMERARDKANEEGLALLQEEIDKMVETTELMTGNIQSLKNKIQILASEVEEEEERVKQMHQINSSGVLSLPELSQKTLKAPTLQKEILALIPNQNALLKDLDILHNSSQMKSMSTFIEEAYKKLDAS
Sequence of UniProt O60566 (O60566 whole entry, looked up): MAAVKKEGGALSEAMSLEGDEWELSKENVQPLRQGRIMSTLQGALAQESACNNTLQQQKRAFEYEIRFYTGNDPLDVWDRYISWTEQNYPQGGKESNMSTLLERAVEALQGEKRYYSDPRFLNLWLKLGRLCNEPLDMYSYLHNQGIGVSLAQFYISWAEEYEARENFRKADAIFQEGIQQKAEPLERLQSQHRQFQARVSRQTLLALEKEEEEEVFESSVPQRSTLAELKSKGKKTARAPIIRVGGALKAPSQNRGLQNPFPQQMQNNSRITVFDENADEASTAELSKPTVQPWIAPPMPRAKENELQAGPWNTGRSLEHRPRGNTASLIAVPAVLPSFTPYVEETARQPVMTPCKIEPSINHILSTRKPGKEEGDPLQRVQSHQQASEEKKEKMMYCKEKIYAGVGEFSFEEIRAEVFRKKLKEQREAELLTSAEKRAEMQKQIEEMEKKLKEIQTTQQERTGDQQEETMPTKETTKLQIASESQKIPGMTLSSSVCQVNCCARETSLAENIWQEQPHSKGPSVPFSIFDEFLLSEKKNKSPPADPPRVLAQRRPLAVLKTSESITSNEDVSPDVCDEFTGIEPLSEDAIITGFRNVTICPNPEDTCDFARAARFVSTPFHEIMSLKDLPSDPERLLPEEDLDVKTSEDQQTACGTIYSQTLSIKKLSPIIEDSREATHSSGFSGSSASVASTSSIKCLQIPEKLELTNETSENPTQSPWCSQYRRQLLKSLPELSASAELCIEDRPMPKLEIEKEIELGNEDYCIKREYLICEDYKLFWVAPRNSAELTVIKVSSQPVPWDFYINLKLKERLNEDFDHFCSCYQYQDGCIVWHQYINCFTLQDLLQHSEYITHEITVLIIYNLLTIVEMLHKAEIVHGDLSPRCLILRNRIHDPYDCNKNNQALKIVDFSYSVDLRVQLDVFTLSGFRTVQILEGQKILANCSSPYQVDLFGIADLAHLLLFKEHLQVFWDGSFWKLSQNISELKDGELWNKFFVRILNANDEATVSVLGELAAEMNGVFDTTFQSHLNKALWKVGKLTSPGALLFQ

Target | log2 fold change [1] | log2 fold change [2] | log2 fold change [3] | log2 fold change [4] | log2 fold change [5] | log2 fold change [6] | log2 fold change [7] | log2 fold change [8] | log2 fold change [9] | log2 fold change [10] | log2 fold change [11] | log2 fold change [12] | log2 fold change [13] | log2 fold change [14] | log2 fold change [15] | log2 fold change [16] | log2 fold change [17] | log2 fold change [18] | log2 fold change [19] | log2 fold change [20]
CENPQ (UniProt Q7L2Z9) | 0.069 | -0.167 | 0.038 | -0.023 | -0.115 | -0.084 | -0.44 (active) | 0.095 | 0.033 | 0.023 | -0.122 | -0.016 | 0.032 | -0.085 | 0.055 | 0.169 | 0.025 | 0 | -0.068 | 0.091
BNIP1 (UniProt Q12981) | 0.024 | 0 | 0.057 | -0.032 | -0.054 | -0.013 | 0.287 (active) | -0.204 | 0.032 | 0.006 | 0.231 | -0.045 | 0.055 | 0 | -0.014 | 0.095 | -0.037 | 0.004 | 0.004 | -0.018
ATP11A (UniProt P98196) | -0.035 | -0.015 | 0.006 | 0.019 | 0.026 | 0 | -0.116 | 0.024 | -0.01 | 0.063 | -0.002 | -0.047 | -0.021 | -0.017 | -0.022 | 0.028 | -0.065 | -0.083 | 0.01 | 0.031
ATG7 (UniProt O95352) | -0.031 | 0.014 | -0.002 | -0.032 | -0.052 | 0.021 | -0.058 | 0.091 | -0.003 | 0.037 | 0.01 | -0.075 | 0.001 | 0.012 | -0.04 | 0.021 | -0.031 | 0.006 | -0.008 | 0.019
CELF1 isoform 4 (UniProt Q92879) | 0.024 | 0.014 | 0.03 | -0.044 | -0.133 | 0.012 | 0.08 | -0.08 | 0.035 | 0.054 | 0 | -0.167 | 0.034 | 0.049 | -0.059 | 0.108 | -0.031 | 0.048 | -0.026 | 0.056
CEPT1 (UniProt Q9Y6K0) | -0.031 | 0.006 | 0.08 | -0.006 | 0.042 | -0.079 | -0.102 | 0.084 | 0.037 | -0.008 | -0.012 | 0.055 | -0.024 | 0 | -0.051 | 0.019 | -0.025 | 0.054 | -0.123 | -0.036
ATAD3B (UniProt Q5T9A4) | -0.022 | 0.016 | -0.007 | -0.004 | -0.019 | 0.014 | 0.383 (active) | -0.205 | -0.018 | -0.013 | 0.124 | 0.047 | -0.029 | 0.046 | 0.039 | 0.016 | -0.128 | 0.006 | -0.008 | -0.001
CCNK isoform 4 (UniProt O75909) | -0.013 | 0.006 | -0.028 | 0.04 | -0.009 | -0.007 | -0.185 | 0.095 | 0.049 | 0.004 | -0.094 | -0.004 | 0.01 | -0.011 | 0.009 | 0.017 | -0.035 | 0.071 | 0 | 0.046
CBX1 (UniProt P83916) | 0.001 | 0.015 | -0.075 | 0.028 | 0.01 | 0.006 | 0.301 (active) | -0.111 | -0.003 | 0.038 | 0.078 | 0.011 | 0.011 | -0.001 | 0.025 | 0.01 | -0.055 | 0.012 | -0.025 | 0.059
C18orf32 (UniProt Q8TCD1) | 0.164 | -0.044 | -0.019 | 0.125 | 0.054 | 0.054 | -0.073 | 0 | 0.006 | -0.112 | 0.049 | 0.035 | 0.084 | 0.144 | 0 | 0.168 | -0.316 | 0.043 | -0.019 | -0.249
C5orf51 (UniProt A6NDU8) | -0.002 | 0.009 | 0.046 | -0.014 | -0.029 | 0.053 | 0.036 | -0.137 | 0.016 | 0.036 | 0.075 | -0.123 | -0.01 | -0.045 | -0.043 | -0.006 | 0.144 | 0.023 | 0.038 | 0.056
BUB1B isoform 3 (UniProt O60566) | 0.024 | 0.024 | 0.03 | -0.012 | -0.014 | 0.01 | 0.13 | -0.05 | -0.006 | 0.009 | -0.032 | -0.122 | 0.018 | -0.012 | 0.018 | 0.033 | 0.018 | 0.002 | 0.011 | -0.005
CDC42EP4 (UniProt Q9H3Q1) | 0.01 | -0.01 | 0.013 | 0.162 | 0.013 | -0.04 | -0.021 | 0.042 | -0.064 | -0.012 | -0.086 | -0.013 | 0.041 | 0.033 | 0.113 | 0.079 | -0.054 | -0.085 | -0.017 | 0.006
CBR1 (UniProt P16152) | -0.009 | 0.011 | -0.013 | -0.019 | 0.004 | 0 | -0.096 | 0.077 | 0.037 | -0.047 | -0.013 | 0.015 | -0.006 | 0.008 | -0.041 | 0 | 0.02 | -0.024 | 0.023 | -0.068
BTAF1 (UniProt O14981) | 0.029 | 0.026 | 0.029 | -0.029 | -0.058 | 0.045 | -0.138 | 0.051 | 0.008 | 0.006 | -0.001 | -0.106 | 0.021 | -0.013 | 0 | 0.021 | 0.008 | 0.018 | -0.008 | 0.009
BET1 (UniProt O15155) | 0.107 | -0.012 | 0.028 | -0.019 | 0.032 | -0.021 | 0.044 | -0.009 | 0.031 | -0.033 | 0.07 | -0.038 | 0.033 | 0.058 | 0.027 | -0.062 | -0.214 (active) | -0.023 | -0.022 | -0.045
